PubChem BioAssay (NCI)
About 83,000 compounds went through this panel and 20% of them were active in at least one assay; those are over-represented in the sample as a whole.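 Assay: single dose, 48 h. Readout: percent growth (0 = no net growth; negative = cell death). Active: <10.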 Unmarked numbers belong to inactive results. The source made the active and inactive calls.

Legend:
Test in all cases: NCI-60 one-dose screen, 48 h (100 = growth as untreated, 0 = no growth, -100 = all killed)
Conditions in all cases: 10 µM unless noted
[1] = system: NCI-H23 lung
[2] = system: NCI-H226 lung
[3] = system: NCI-H322M lung
[4] = system: HOP-62 NSCLC
[5] = system: NCI-H460 lung
[6] = system: HOP-92 NSCLC
[7] = system: NCI-H522 lung
[8] = system: A549/ATCC NSCLC
[9] = system: 786-0 renal
[10] = system: COLO 205 colon
[11] = system: DU-145 prostate
[12] = system: MALME-3M melanoma
[13] = system: MDA-MB-231 breast
[14] = system: RXF 393 renal
[15] = system: SF-268 CNS
[16] = system: SF-295 CNS
[17] = system: SF-539 CNS
[18] = system: UACC-257 melanoma
[19] = system: M14 melanoma
[20] = system: K-562 leukemia

**Q.** Which growth [1] does the source give for `Cc1ccc(NS(=O)(=O)c2cc(C)ccc2C)cc1` here?
**A.** 59.2%

**Q.** What about the growth [2] of the same molecule?
**A.** 79.1%

**Q.** What about the growth [3] of the same molecule?
**A.** 88.7%

**Q.** What about the growth [4] of the same molecule?
**A.** 49.3%

**Q.** And the growth [5]?
**A.** 14.4%

**Q.** And the growth [6]?
**A.** 39.6%

**Q.** And the growth [7]?
**A.** 11.5%

**Q.** What about the growth [8] of the same molecule?
**A.** 33.5%

**Q.** And the growth [9]?
**A.** 61%

**Q.** What about the growth [10] of the same molecule?
**A.** 32.8%

**Q.** And the growth [11]?
**A.** 57.9%

**Q.** What about the growth [12] of the same molecule?
**A.** 54.1%

**Q.** And the growth [13]?
**A.** 57.4%

**Q.** What about the growth [14] of the same molecule?
**A.** 47.6%

**Q.** What about the growth [15] of the same molecule?
**A.** 53.7%

**Q.** And the growth [16]?
**A.** 30.7%

**Q.** What about the growth [17] of the same molecule?
**A.** 45.4%

**Q.** And the growth [18]?
**A.** 73%

**Q.** And the growth [19]?
**A.** 8.87% (active)

**Q.** `CCN(CC)CCOC(=O)C(c1ccccc1)(c1ccccc1)C(C)C` was tested. Which growth [1] did it give?
**A.** 90.2%

**Q.** And the growth [2]?
**A.** 92.9%

**Q.** What about the growth [3] of the same molecule?
**A.** 82.3%

**Q.** And the growth [4]?
**A.** 83.2%

**Q.** And the growth [5]?
**A.** 92%

**Q.** And the growth [6]?
**A.** 77.7%

**Q.** What about the growth [7] of the same molecule?
**A.** 86.6%

**Q.** What about the growth [8] of the same molecule?
**A.** 80%

**Q.** What about the growth [10] of the same molecule?
**A.** 66.3%

**Q.** What about the growth [11] of the same molecule?
**A.** 99%

**Q.** What about the growth [20] of the same molecule?
**A.** 85.7%

**Q.** And the growth [12]?
**A.** 95.1%

**Q.** And the growth [13]?
**A.** 74.3%

**Q.** What about the growth [14] of the same molecule?
**A.** 95.6%

**Q.** What about the growth [15] of the same molecule?
**A.** 86.1%

**Q.** What about the growth [16] of the same molecule?
**A.** 91.1%

**Q.** And the growth [17]?
**A.** 107%

**Q.** And the growth [18]?
**A.** 63.2%

**Q.** What about the growth [19] of the same molecule?
**A.** 106%

**Q.** With `Cc1ccc2nc(Cl)cc(=O)n2c1` as the molecule, how does the growth [1] read?
**A.** 107%

**Q.** What about the growth [2] of the same molecule?
**A.** 108%

**Q.** And the growth [3]?
**A.** 116%

**Q.** What about the growth [4] of the same molecule?
**A.** 100%

**Q.** And the growth [5]?
**A.** 113%

**Q.** And the growth [6]?
**A.** 104%

**Q.** What about the growth [7] of the same molecule?
**A.** 116%

**Q.** What about the growth [8] of the same molecule?
**A.** 113%

**Q.** And the growth [9]?
**A.** 100%

**Q.** What about the growth [10] of the same molecule?
**A.** 108%

**Q.** What about the growth [11] of the same molecule?
**A.** 124%

**Q.** What about the growth [12] of the same molecule?
**A.** 135%

**Q.** What about the growth [13] of the same molecule?
**A.** 111%

**Q.** What about the growth [14] of the same molecule?
**A.** 117%

**Q.** And the growth [15]?
**A.** 114%

**Q.** And the growth [16]?
**A.** 113%

**Q.** And the growth [18]?
**A.** 112%

**Q.** And the growth [19]?
**A.** 104%

**Q.** With `CCCCCCCC/C=C/CCCCCCCC1=NC(C)(C)CN1C(C)(C)CO` as the molecule, how does the growth [1] read?
**A.** 44.7%

**Q.** What about the growth [2] of the same molecule?
**A.** 86.2%

**Q.** And the growth [3]?
**A.** 58.5%

**Q.** What about the growth [4] of the same molecule?
**A.** 30.6%

**Q.** And the growth [5]?
**A.** -86.4% (active)

**Q.** What about the growth [6] of the same molecule?
**A.** 20.3%

**Q.** What about the growth [7] of the same molecule?
**A.** 13%

**Q.** And the growth [8]?
**A.** 30.8%

**Q.** What about the growth [9] of the same molecule?
**A.** 60.3%

**Q.** And the growth [10]?
**A.** -86.3% (active)

**Q.** And the growth [20]?
**A.** -58.6% (active)

**Q.** And the growth [12]?
**A.** -12.9% (active)

**Q.** What about the growth [13] of the same molecule?
**A.** 17.5%

**Q.** And the growth [14]?
**A.** 13.1%

**Q.** What about the growth [15] of the same molecule?
**A.** 53.6%

**Q.** And the growth [16]?
**A.** 86.9%

**Q.** And the growth [17]?
**A.** 77.1%

**Q.** And the growth [18]?
**A.** -28.5% (active)

**Q.** What about the growth [19] of the same molecule?
**A.** -84.7% (active)

**Q.** With `CN(C)CC(C(=O)c1ccccc1)c1ccccc1` (stereo not given) as the molecule, how does the growth [1] read?
**A.** 58.2%

**Q.** What about the growth [2] of the same molecule?
**A.** 47.4%

**Q.** What about the growth [3] of the same molecule?
**A.** 106%

**Q.** What about the growth [4] of the same molecule?
**A.** 43.7%

**Q.** What about the growth [5] of the same molecule?
**A.** 79.5%

**Q.** And the growth [6]?
**A.** -0.711% (active)

**Q.** And the growth [7]?
**A.** -77.5% (active)

**Q.** And the growth [8]?
**A.** 71.4%

**Q.** What about the growth [9] of the same molecule?
**A.** 74%

**Q.** And the growth [10]?
**A.** -48% (active)

**Q.** What about the growth [11] of the same molecule?
**A.** 14.7%

**Q.** And the growth [12]?
**A.** 57.7%

**Q.** What about the growth [13] of the same molecule?
**A.** 80%

**Q.** And the growth [14]?
**A.** 54.8%

**Q.** What about the growth [15] of the same molecule?
**A.** 5.71% (active)

**Q.** What about the growth [16] of the same molecule?
**A.** 93.1%

**Q.** What about the growth [17] of the same molecule?
**A.** 33.7%

**Q.** What about the growth [18] of the same molecule?
**A.** 32.7%

**Q.** And the growth [19]?
**A.** -1.12% (active)

**Q.** Which results are given for `COc1cc(NCCCCCN)c2ncccc2c1`?
**A.** growth [1]: 100%; growth [2]: 112%; growth [3]: 122%; growth [4]: 102%; growth [5]: 117%; growth [6]: 117%; growth [7]: 137%; growth [8]: 105%; growth [9]: 119%; growth [10]: 119%; growth [11]: 119%; growth [20]: 102%; growth [12]: 99%; growth [14]: 129%; growth [15]: 106%; growth [16]: 112%; growth [18]: 107%; growth [19]: 96.8%

**Q.** With `S=c1[nH]nc(-c2cc3ccc2CCc2ccc(cc2)CC3)n1-c1ccccc1` as the molecule, how does the growth [1] read?
**A.** 98%

**Q.** What about the growth [2] of the same molecule?
**A.** 107%

**Q.** What about the growth [3] of the same molecule?
**A.** 96.4%

**Q.** And the growth [4]?
**A.** 106%

**Q.** What about the growth [5] of the same molecule?
**A.** 99.6%

**Q.** And the growth [6]?
**A.** 98.4%

**Q.** What about the growth [7] of the same molecule?
**A.** 87.3%

**Q.** And the growth [8]?
**A.** 93.1%

**Q.** And the growth [10]?
**A.** 106%

**Q.** And the growth [11]?
**A.** 101%

**Q.** And the growth [20]?
**A.** 87%

**Q.** What about the growth [12] of the same molecule?
**A.** 100%

**Q.** And the growth [13]?
**A.** 95%

**Q.** What about the growth [14] of the same molecule?
**A.** 129%

**Q.** And the growth [15]?
**A.** 113%

**Q.** What about the growth [16] of the same molecule?
**A.** 91.7%

**Q.** What about the growth [17] of the same molecule?
**A.** 110%

**Q.** And the growth [18]?
**A.** 103%

**Q.** What about the growth [19] of the same molecule?
**A.** 97.2%

**Q.** Which growth [1] does the source give for `COc1cc(/C=C/c2cc(/C=C/c3ccc(O)c(OC)c3)n(C(N)=O)n2)ccc1O` here?
**A.** -4% (active)

**Q.** What about the growth [2] of the same molecule?
**A.** 11.9%

**Q.** And the growth [3]?
**A.** -1.78% (active)

**Q.** And the growth [4]?
**A.** -3.02% (active)

**Q.** And the growth [5]?
**A.** 0.571% (active)

**Q.** What about the growth [6] of the same molecule?
**A.** -42.8% (active)

**Q.** And the growth [7]?
**A.** -21.2% (active)

**Q.** And the growth [8]?
**A.** 3.16% (active)

**Q.** What about the growth [9] of the same molecule?
**A.** -45.8% (active)

**Q.** And the growth [10]?
**A.** -37.7% (active)

**Q.** What about the growth [11] of the same molecule?
**A.** 2.11% (active)

**Q.** What about the growth [20] of the same molecule?
**A.** -23% (active)

**Q.** What about the growth [12] of the same molecule?
**A.** -4.94% (active)

**Q.** What about the growth [13] of the same molecule?
**A.** 3.7% (active)

**Q.** What about the growth [15] of the same molecule?
**A.** -10.7% (active)

**Q.** And the growth [16]?
**A.** 4.87% (active)

**Q.** And the growth [17]?
**A.** -26.3% (active)

**Q.** And the growth [18]?
**A.** 0.83% (active)

**Q.** What about the growth [19] of the same molecule?
**A.** -66.2% (active)
